# Measurements from paper PMC7862700, “An all-to-all approach to the identification of sequence-specific readers for epigenetic DNA modifications on cytosine”.
# Tests used:
# Assay in all cases: DAPPL (digital affinity profiling via proximity ligation, sequencing); 10 mM Tris-HCl pH 7.5, 50 mM NaCl, 1 mM DTT, 4% glycerol, room temperature, 30 min; GST-TFs on glutathione beads, 16-mer random dsDNA library, 0.1% formaldehyde crosslink after washing; high values mean tight binding
# FLI1 = biological target: T1, FLI1 (Homo sapiens, UniProt Q01543 1-452); conditions: protein: recombinant; tags: N-terminal GST; dsDNA, one strand shown
# T1 sequence: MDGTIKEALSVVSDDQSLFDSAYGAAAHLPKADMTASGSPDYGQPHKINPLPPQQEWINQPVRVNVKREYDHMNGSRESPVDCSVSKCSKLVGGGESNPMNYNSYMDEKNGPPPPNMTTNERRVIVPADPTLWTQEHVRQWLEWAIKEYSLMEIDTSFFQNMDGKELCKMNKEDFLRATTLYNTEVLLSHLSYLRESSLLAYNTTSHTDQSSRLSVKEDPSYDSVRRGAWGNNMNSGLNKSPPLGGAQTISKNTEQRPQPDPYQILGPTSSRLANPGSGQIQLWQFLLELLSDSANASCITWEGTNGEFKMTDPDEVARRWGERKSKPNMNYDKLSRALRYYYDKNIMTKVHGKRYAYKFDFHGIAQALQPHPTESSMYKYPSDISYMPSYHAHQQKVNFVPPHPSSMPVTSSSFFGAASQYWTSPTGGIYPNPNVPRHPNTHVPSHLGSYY
# In short: (§1)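 Each value of binding signal is a hexamer's read frequency for a factor divided by the same hexamer's frequency in the tag-only sample. Barcoded, bead-captured GST fusions of human transcription factors made in yeast were pooled with that sample and incubated with 200 nmole of a random double-stranded 16-mer DNA library in Tris/NaCl/DTT/glycerol buffer at room temperature for 30 min. Washing, 0.1% formaldehyde crosslinking, proximity ligation, PCR and Illumina NextSeq500 sequencing followed.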
# ELK1 = biological target: T2, ELK1 (Homo sapiens, UniProt P19419 1-428); conditions: protein: recombinant; tags: N-terminal GST; dsDNA, one strand shown
# T2 sequence: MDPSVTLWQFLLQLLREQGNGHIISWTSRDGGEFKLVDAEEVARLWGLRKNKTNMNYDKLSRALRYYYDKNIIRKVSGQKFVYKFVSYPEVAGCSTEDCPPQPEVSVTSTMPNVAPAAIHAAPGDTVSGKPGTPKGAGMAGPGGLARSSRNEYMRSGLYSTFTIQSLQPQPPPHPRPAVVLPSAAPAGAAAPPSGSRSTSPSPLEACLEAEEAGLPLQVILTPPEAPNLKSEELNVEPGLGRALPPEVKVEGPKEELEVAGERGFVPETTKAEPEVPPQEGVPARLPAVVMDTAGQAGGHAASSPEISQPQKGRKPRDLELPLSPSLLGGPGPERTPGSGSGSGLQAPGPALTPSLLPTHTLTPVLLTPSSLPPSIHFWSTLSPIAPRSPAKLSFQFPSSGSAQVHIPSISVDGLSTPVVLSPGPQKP
# In short: as §1
# GABPA = biological target: T3, GABPA (Homo sapiens, UniProt Q06546 1-454); conditions: protein: recombinant; tags: N-terminal GST; dsDNA, one strand shown
# T3 sequence: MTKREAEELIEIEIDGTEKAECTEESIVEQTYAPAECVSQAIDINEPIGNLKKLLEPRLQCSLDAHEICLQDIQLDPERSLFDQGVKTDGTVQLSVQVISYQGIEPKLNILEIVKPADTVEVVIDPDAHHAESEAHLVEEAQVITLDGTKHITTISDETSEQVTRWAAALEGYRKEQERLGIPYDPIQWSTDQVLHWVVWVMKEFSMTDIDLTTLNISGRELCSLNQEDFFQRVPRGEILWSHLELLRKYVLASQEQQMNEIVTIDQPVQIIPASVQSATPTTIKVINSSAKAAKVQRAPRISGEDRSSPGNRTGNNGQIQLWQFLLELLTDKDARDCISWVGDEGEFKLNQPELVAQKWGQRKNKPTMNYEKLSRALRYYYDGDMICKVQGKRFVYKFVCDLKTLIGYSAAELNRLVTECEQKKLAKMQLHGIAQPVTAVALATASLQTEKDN
# In short: as §1
# ERG = biological target: T4, ERG (Homo sapiens, UniProt P11308 1-479); conditions: protein: recombinant; tags: N-terminal GST; dsDNA, one strand shown
# T4 sequence: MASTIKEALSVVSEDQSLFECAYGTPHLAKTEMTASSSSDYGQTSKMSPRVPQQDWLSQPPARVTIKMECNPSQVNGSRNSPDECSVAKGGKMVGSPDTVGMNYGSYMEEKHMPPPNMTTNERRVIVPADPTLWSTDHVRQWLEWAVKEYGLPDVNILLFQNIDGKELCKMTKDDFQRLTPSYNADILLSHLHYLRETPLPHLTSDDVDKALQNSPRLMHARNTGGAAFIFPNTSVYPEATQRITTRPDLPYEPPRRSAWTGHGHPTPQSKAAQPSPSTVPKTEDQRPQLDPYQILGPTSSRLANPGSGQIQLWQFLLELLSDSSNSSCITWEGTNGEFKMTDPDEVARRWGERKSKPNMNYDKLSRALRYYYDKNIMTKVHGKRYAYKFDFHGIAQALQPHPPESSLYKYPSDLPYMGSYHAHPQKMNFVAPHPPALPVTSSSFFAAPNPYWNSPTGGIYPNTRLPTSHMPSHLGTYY
# In short: as §1
# ELF1 = ELF1 (Homo sapiens, UniProt P32519 1-619); conditions: protein: recombinant; tags: N-terminal GST; dsDNA, one strand shown
# ELF1, sequence (P32519 whole entry): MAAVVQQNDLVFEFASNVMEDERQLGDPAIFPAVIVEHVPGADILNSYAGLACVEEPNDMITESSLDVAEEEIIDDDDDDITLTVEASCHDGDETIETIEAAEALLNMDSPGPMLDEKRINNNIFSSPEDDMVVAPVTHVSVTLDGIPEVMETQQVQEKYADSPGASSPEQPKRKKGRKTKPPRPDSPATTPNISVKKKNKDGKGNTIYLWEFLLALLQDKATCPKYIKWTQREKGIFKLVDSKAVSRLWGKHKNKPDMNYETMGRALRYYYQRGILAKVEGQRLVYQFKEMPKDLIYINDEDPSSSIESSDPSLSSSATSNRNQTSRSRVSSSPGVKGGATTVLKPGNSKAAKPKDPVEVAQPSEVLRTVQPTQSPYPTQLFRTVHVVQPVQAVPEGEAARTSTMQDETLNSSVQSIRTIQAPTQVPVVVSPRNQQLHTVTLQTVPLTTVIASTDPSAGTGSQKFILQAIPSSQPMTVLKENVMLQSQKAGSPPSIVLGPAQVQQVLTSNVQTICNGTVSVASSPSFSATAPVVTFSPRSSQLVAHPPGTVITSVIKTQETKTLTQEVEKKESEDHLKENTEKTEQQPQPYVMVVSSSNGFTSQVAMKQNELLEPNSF
# In short: as §1
# EHF = biological target: T5, EHF (Homo sapiens, UniProt Q9NZC4 1-300); conditions: protein: recombinant; tags: N-terminal GST; dsDNA, one strand shown
# T5 sequence: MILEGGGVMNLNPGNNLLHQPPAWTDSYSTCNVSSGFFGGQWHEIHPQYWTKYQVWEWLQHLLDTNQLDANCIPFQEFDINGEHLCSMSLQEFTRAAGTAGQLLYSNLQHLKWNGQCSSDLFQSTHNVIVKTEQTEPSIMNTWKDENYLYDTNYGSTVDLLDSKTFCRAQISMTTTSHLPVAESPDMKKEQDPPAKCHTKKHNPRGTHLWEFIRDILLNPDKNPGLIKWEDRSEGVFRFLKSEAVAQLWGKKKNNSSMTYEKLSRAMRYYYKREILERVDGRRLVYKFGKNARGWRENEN
# In short: as §1
# SPI1 = SPI1 (Homo sapiens, UniProt P17947 1-270); conditions: protein: recombinant; tags: N-terminal GST; dsDNA, one strand shown
# In short: as §1
# SPIB = SPIB (Homo sapiens, UniProt Q01892 1-262); conditions: protein: recombinant; tags: N-terminal GST; dsDNA, one strand shown
# SPIB, sequence (Q01892 whole entry): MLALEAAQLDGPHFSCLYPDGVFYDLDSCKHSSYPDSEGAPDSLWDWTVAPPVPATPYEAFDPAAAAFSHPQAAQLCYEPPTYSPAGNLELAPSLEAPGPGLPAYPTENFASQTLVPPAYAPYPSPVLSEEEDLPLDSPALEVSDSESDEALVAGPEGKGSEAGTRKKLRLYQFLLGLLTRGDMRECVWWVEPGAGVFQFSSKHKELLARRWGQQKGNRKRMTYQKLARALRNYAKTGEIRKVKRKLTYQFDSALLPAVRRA
# In short: as §1
# ELK3 = biological target: T6, ELK3 (Homo sapiens, UniProt P41970 1-407); conditions: protein: recombinant; tags: N-terminal GST; dsDNA, one strand shown
# T6 sequence: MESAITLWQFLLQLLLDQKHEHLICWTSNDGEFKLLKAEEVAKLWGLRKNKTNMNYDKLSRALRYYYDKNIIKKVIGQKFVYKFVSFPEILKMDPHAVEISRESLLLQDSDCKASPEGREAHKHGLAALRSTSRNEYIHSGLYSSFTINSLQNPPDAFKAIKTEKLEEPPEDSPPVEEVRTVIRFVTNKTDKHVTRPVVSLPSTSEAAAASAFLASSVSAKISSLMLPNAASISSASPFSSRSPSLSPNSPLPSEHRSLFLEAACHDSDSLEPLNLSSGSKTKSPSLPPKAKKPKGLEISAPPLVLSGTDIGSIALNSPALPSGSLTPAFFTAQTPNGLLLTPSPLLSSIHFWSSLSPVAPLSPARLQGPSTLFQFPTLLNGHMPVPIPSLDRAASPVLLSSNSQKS
# In short: as §1
# FEV = biological target: T7, FEV (Homo sapiens, UniProt Q99581 1-238); conditions: protein: recombinant; tags: N-terminal GST; dsDNA, one strand shown
# T7 sequence: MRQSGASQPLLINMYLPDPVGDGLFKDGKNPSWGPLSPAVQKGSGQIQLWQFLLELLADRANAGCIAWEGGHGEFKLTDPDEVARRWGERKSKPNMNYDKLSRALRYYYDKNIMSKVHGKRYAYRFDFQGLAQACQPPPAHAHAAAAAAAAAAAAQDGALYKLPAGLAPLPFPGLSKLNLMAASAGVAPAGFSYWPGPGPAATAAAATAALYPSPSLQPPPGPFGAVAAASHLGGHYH
# In short: as §1
# ETV5 = ETV5 (Homo sapiens, UniProt P41161 1-510); conditions: protein: recombinant; tags: N-terminal GST; dsDNA, one strand shown
# ETV5, sequence (P41161 whole entry): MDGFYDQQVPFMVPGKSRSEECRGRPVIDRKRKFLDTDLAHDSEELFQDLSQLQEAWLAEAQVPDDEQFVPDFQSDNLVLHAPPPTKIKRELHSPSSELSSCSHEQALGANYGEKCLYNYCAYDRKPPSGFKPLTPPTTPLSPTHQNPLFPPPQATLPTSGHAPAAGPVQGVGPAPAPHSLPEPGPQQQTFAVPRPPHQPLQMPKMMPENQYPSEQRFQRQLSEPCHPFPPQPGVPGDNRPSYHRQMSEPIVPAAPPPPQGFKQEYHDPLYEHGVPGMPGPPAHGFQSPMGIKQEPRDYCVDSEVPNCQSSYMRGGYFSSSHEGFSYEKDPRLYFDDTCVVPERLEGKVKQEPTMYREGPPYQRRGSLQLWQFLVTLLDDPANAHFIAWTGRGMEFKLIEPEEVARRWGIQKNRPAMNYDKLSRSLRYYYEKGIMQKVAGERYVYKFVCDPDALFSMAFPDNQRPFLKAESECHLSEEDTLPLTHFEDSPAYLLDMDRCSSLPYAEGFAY
# In short: as §1
# HSF1 = HSF1 (Homo sapiens, UniProt Q00613 1-529); conditions: protein: recombinant; tags: N-terminal GST; chain copies: 3; dsDNA, one strand shown
# HSF1, sequence (Q00613 whole entry): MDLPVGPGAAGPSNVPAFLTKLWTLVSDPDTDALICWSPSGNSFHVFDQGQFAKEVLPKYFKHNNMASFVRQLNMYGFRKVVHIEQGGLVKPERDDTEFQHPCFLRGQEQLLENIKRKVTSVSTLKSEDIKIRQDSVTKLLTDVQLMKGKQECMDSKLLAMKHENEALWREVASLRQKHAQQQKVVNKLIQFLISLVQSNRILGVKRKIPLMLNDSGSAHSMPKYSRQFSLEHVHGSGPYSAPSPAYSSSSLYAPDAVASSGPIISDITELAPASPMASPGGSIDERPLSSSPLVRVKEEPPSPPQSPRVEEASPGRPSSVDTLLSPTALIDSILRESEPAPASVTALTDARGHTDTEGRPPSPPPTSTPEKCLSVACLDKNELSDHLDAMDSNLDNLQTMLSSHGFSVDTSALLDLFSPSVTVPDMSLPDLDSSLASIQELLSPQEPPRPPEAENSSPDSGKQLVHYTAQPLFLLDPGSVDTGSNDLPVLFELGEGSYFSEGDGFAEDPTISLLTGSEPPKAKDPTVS
# In short: as §1
# SPIC = biological target: T8, SPIC (Homo sapiens, UniProt Q8N5J4 1-248); conditions: protein: recombinant; tags: N-terminal GST; dsDNA, one strand shown
# T8 sequence: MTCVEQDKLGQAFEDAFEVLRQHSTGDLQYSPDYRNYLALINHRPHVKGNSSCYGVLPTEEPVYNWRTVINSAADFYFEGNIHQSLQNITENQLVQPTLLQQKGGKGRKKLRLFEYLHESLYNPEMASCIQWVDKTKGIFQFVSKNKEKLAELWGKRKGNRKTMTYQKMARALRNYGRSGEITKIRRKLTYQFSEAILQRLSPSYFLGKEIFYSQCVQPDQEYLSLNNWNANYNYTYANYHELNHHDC
# In short: as §1
# ELF4 = ELF4 (Homo sapiens, UniProt Q99607 1-663); conditions: protein: recombinant; tags: N-terminal GST; dsDNA, one strand shown
# ELF4, sequence (Q99607 whole entry): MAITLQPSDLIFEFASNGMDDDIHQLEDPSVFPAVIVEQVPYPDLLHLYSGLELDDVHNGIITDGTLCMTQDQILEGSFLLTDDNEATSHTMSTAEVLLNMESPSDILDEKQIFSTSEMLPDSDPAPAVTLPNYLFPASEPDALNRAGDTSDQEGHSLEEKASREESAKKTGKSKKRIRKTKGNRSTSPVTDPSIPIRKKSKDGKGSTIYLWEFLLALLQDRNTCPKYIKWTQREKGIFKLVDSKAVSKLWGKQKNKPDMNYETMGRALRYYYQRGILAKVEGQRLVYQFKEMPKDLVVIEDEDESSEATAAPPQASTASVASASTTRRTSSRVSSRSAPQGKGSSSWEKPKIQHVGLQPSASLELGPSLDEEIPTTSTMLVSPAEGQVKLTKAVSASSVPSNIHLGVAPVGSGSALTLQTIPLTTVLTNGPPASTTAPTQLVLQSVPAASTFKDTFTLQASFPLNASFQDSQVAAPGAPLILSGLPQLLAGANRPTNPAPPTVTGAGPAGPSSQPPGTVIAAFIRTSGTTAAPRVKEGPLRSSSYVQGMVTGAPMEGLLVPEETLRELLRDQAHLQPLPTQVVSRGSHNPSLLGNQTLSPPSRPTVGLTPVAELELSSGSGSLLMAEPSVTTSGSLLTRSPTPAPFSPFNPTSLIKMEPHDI
# In short: as §1
# ELK4 = biological target: T9, ELK4 (Homo sapiens, UniProt P28324-2 1-405); conditions: protein: recombinant; tags: N-terminal GST; dsDNA, one strand shown
# T9 sequence: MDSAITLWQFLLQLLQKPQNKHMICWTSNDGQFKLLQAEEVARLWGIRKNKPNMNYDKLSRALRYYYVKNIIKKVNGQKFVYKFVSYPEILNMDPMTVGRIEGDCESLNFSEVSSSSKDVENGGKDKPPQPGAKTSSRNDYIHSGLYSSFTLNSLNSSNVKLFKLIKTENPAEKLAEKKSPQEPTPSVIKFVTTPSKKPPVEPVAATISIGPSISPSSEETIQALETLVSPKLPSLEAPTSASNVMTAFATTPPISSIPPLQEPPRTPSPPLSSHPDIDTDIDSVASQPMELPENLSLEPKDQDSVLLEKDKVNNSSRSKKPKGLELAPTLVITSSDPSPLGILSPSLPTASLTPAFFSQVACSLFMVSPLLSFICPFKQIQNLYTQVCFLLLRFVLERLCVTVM
# In short: as §1
# ETV2 = biological target: T10, ETV2 (Homo sapiens, UniProt O00321 1-342); conditions: protein: recombinant; tags: N-terminal GST; dsDNA, one strand shown
# T10 sequence: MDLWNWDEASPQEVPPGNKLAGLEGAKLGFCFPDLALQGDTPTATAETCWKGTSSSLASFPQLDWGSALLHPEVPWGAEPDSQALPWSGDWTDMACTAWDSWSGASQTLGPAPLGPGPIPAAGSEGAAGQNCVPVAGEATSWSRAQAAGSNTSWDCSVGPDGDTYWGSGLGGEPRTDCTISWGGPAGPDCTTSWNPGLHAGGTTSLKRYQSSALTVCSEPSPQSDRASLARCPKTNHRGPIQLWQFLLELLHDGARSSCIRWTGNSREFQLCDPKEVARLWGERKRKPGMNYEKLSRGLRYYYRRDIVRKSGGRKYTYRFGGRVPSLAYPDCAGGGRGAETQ
# In short: as §1
# ELF3 = biological target: T11, ELF3 (Homo sapiens, UniProt P78545 1-371); conditions: protein: recombinant; tags: N-terminal GST; dsDNA, one strand shown
# T11 sequence: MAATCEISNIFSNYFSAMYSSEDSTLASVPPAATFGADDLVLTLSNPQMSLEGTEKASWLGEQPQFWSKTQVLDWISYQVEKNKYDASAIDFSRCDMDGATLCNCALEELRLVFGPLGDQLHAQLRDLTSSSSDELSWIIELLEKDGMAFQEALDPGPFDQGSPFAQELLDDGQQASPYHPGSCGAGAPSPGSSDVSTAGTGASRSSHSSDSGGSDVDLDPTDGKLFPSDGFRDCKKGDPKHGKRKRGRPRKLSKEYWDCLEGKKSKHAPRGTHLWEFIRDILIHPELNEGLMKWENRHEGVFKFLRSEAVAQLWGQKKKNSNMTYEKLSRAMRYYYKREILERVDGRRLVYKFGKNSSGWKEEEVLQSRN
# In short: as §1
# CRX = CRX (Homo sapiens, UniProt O43186 1-299); conditions: protein: recombinant; tags: N-terminal GST; dsDNA, one strand shown
# CRX, sequence (O43186 whole entry): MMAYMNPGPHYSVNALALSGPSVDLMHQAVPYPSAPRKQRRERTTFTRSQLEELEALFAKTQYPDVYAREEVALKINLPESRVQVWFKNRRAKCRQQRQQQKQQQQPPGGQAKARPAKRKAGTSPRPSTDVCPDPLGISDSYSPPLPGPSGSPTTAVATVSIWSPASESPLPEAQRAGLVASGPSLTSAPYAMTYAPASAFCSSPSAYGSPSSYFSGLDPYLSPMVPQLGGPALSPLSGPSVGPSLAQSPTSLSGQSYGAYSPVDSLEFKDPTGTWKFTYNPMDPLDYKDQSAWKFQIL
# In short: as §1
# ETV1 = ETV1 (Homo sapiens, UniProt P50549 1-477); conditions: protein: recombinant; tags: N-terminal GST; dsDNA, one strand shown
# ETV1, sequence (P50549 whole entry): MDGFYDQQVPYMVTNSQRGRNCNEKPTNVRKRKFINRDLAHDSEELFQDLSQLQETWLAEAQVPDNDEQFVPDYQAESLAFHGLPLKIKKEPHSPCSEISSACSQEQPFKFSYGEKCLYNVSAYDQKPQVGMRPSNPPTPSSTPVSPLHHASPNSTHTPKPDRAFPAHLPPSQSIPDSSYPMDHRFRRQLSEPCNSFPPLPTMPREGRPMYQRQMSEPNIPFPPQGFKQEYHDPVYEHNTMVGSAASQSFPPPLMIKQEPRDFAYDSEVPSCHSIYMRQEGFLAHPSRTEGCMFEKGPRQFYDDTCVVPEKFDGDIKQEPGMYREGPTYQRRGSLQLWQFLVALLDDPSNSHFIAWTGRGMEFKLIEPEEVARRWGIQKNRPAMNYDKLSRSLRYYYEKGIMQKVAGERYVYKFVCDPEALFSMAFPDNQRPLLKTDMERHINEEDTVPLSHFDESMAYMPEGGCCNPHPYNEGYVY
# In short: as §1
sequence,measurement,setting,value
TTGAAT,binding signal,FLI1,"1.11 fold enrichment (6-mer frequency, TF over GST control)"
same,binding signal,ELK1,"1.08 fold enrichment (6-mer frequency, TF over GST control)"
same,binding signal,GABPA,"1.15 fold enrichment (6-mer frequency, TF over GST control)"
same,binding signal,ERG,"1.1 fold enrichment (6-mer frequency, TF over GST control)"
same,binding signal,ELF1,"1.12 fold enrichment (6-mer frequency, TF over GST control)"
same,binding signal,EHF,"1.11 fold enrichment (6-mer frequency, TF over GST control)"
same,binding signal,SPI1,"1.12 fold enrichment (6-mer frequency, TF over GST control)"
same,binding signal,SPIB,"1.03 fold enrichment (6-mer frequency, TF over GST control)"
same,binding signal,ELK3,"1.04 fold enrichment (6-mer frequency, TF over GST control)"
same,binding signal,FEV,"1.03 fold enrichment (6-mer frequency, TF over GST control)"
same,binding signal,ETV5,"1.07 fold enrichment (6-mer frequency, TF over GST control)"
same,binding signal,HSF1,"1.09 fold enrichment (6-mer frequency, TF over GST control)"
same,binding signal,SPIC,"1.16 fold enrichment (6-mer frequency, TF over GST control)"
same,binding signal,ELF4,"1.12 fold enrichment (6-mer frequency, TF over GST control)"
same,binding signal,ELK4,"1.05 fold enrichment (6-mer frequency, TF over GST control)"
same,binding signal,ETV2,"1.04 fold enrichment (6-mer frequency, TF over GST control)"
same,binding signal,ELF3,"1.1 fold enrichment (6-mer frequency, TF over GST control)"
same,binding signal,CRX,"1.17 fold enrichment (6-mer frequency, TF over GST control)"
same,binding signal,ETV1,"1.11 fold enrichment (6-mer frequency, TF over GST control)"
